# System: RXRa homodimer (NR concentration 180 nM)
# Experiment: PBM binding z-score (relative to random genomic background probes); higher = stronger binding; sequences stand for … in GC…GCGATTGACAGCGTAGAATGAAGG
# Outline: (§1)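 Random background probes are the reference for binding z-scores. These scores derive from regression-normalized fluorescence on custom Agilent 4×180K protein-binding microarrays incubated 1 h with ligand-free nuclear receptor dimers. Binding was detected with antibodies against each partner (one per run).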
row,Sequence,PBM binding z-score
1,AGAATGAGGTTATTAAGATCCGGGAATTGCGGTC,1.68
2,ATCTCTAGGTAAGACTCACTTCAGTGAAGAACGC,-0.184
3,ACTAGCAGGCCAAGGGTCACTCAAGATTAGTCCG,3.93
4,TCATATAGGTAAAGGTGAAGGTCGAACGATATGA,2.51
5,TCTCGGAGGACACGACAGGTCAGAGCTCGACATC,1.41
6,CCTACTGGGCCATTAGGTCATTGATATCAACGTT,1.04
7,GCGACTGGGGCATCAGCAGGTTACCATGACTTAA,0.124
8,ATCGACAGGTCGACGAGGTGAGTATACACCGTTT,1.58
9,TAATATAGGTAAACAGGTGAAAGTCCGTAAGTTA,1.26
10,CCGACTGGGGCAGAAACGTTACCATACCATCCGG,-0.341
11,CCTCGGAGGACAGAGGGTCAGAGCTGTCCGCTTT,1.6
12,TCTAGCAGGCCAGAGGGCCACTCAAGAGGTACGG,0.144
13,CGAACTAGGTCATTGACAGGACAGTGAATAGTAA,2.61
14,CGTCCAAGGTCATAGGAGCTCAGTGAAGACAGAT,5.68
15,TCTATTACTTGATTAGGGCAACCGAAACAGCGGA,0.781
16,ATATGTAGGTTAAGGGTCAGTCAGGTTGGTTCGC,4.19
17,AGTCAAAGTTCACTAGGTAACGTGAGATTCAGCT,3.61
18,GCTATTAATTGAAAGGGCAACCGAATGATTCTCG,0.421
19,CCTAGCAGGACAATCTGGGTCACTCAAGGCTTGA,1.09
20,ACTATTAGTTGAGACGAGGTCAACCGATAGGTTG,4.82

row,Sequence,PBM binding z-score
1,TCGAGTAGGTGACCAATGGGGCATTCAGCTTTCT,0.185
2,CGAACTAGGTCATTGACAGAACAGTGAATAGTAA,2.46
3,CCTTACGGGTCACTGACAGGTTATACCATTTGGA,5.54
4,ACTAGCAGGCCAAGTTTGCGTCACTCAAACAAAG,-0.299
5,TGTCTAAGTTCAAAGGTAACGTAAGTATCCACAC,5.62
6,CAAACTAGGTCACGAAAGGTCAAAGTCGAATGAC,7.98
7,TATACAGGGTCAAAGGCCAGGGTACGAATGTCGA,7.42
8,CAAGACAGGTGAGAAGGTAACTCAGCCTCGATTA,0.481
9,GTAGCAAGGTGAATAGGTCGTTGATGAGTAGGCG,1.56
10,CAGCCTAGGTCAGGGCCACTATAGGAGGAACGTT,1.84
11,CGAACTAGGTCAAGGACAGTGGATCTCCGCACGC,2.41
12,TCATTTAGGTAAACAGGTGAAAGTCCGTAAGTTA,0.903
13,CAAACTAGGTCACTGGAAGGTCAAAGTCCGCATG,5.54
14,TCATATAGGTATACAGGTGAAAGTCCGTAAGTTA,1.14
15,ATCTTTAGGTAAAAGTTCAGTGAATCCCGAGGAT,1.57
16,ACGAGTTGGTCAGCTGAGGTCACACACAATTCGG,4
17,TAGCCTAGGTCATCGGCCAGTATACCACGCGAAC,3.08
18,CCTCCTGGGCCATTCAGAGGTCATTGATCATATG,4
19,TAGCCTAGGTCATGCGGGCCATTATAGTGTCGGC,3.23
20,TAGTCTAGGTCATTCAGGGGCCAGTATAGAAAGC,2.96

# System: THRa:RXRa (NR concentration 90 nM, RXRa partner concentration 90 nM)
# Experiment: as above
# Outline: as §1
row,Sequence,PBM binding z-score
1,AGAATGAGGTTATTAAGATCCGGGAATTGCGGTC,2.29
2,ATCTCTAGGTAAGACTCACTTCAGTGAAGAACGC,0.282
3,ACTAGCAGGCCAAGGGTCACTCAAGATTAGTCCG,2.65
4,TCATATAGGTAAAGGTGAAGGTCGAACGATATGA,1.82
5,TCTCGGAGGACACGACAGGTCAGAGCTCGACATC,2.96
6,CCTACTGGGCCATTAGGTCATTGATATCAACGTT,2.63
7,GCGACTGGGGCATCAGCAGGTTACCATGACTTAA,0.654
8,ATCGACAGGTCGACGAGGTGAGTATACACCGTTT,2.58
9,TAATATAGGTAAACAGGTGAAAGTCCGTAAGTTA,0.862
10,CCGACTGGGGCAGAAACGTTACCATACCATCCGG,-0.691
11,CCTCGGAGGACAGAGGGTCAGAGCTGTCCGCTTT,1.69
12,TCTAGCAGGCCAGAGGGCCACTCAAGAGGTACGG,-0.545
13,CGAACTAGGTCATTGACAGGACAGTGAATAGTAA,2.98
14,CGTCCAAGGTCATAGGAGCTCAGTGAAGACAGAT,4.03
15,TCTATTACTTGATTAGGGCAACCGAAACAGCGGA,0.792
16,ATATGTAGGTTAAGGGTCAGTCAGGTTGGTTCGC,2.78
17,AGTCAAAGTTCACTAGGTAACGTGAGATTCAGCT,1.87
18,GCTATTAATTGAAAGGGCAACCGAATGATTCTCG,0.301
19,CCTAGCAGGACAATCTGGGTCACTCAAGGCTTGA,3.07
20,ACTATTAGTTGAGACGAGGTCAACCGATAGGTTG,4.73

row,Sequence,PBM binding z-score
1,TCGAGTAGGTGACCAATGGGGCATTCAGCTTTCT,-0.147
2,CGAACTAGGTCATTGACAGAACAGTGAATAGTAA,2.47
3,CCTTACGGGTCACTGACAGGTTATACCATTTGGA,2.85
4,ACTAGCAGGCCAAGTTTGCGTCACTCAAACAAAG,-0.253
5,TGTCTAAGTTCAAAGGTAACGTAAGTATCCACAC,3.44
6,CAAACTAGGTCACGAAAGGTCAAAGTCGAATGAC,5.23
7,TATACAGGGTCAAAGGCCAGGGTACGAATGTCGA,3.73
8,CAAGACAGGTGAGAAGGTAACTCAGCCTCGATTA,0.413
9,GTAGCAAGGTGAATAGGTCGTTGATGAGTAGGCG,1.36
10,CAGCCTAGGTCAGGGCCACTATAGGAGGAACGTT,2.19
11,CGAACTAGGTCAAGGACAGTGGATCTCCGCACGC,3.05
12,TCATTTAGGTAAACAGGTGAAAGTCCGTAAGTTA,1.52
13,CAAACTAGGTCACTGGAAGGTCAAAGTCCGCATG,4.3
14,TCATATAGGTATACAGGTGAAAGTCCGTAAGTTA,0.729
15,ATCTTTAGGTAAAAGTTCAGTGAATCCCGAGGAT,1.76
16,ACGAGTTGGTCAGCTGAGGTCACACACAATTCGG,4.77
17,TAGCCTAGGTCATCGGCCAGTATACCACGCGAAC,2.76
18,CCTCCTGGGCCATTCAGAGGTCATTGATCATATG,3.3
19,TAGCCTAGGTCATGCGGGCCATTATAGTGTCGGC,3.16
20,TAGTCTAGGTCATTCAGGGGCCAGTATAGAAAGC,3.63

# — the supplement of paper PMC6555819
